Assay [1] addresses Tyrosine-protein kinase Yes (Homo sapiens) (UniProt P07947). The assay is described as follows: qHTS for small molecule inhibitors of Yes1 kinase: Primary Screen (AID 686947). Further: nearly all actives have a fitted effect of over 60% in size. Further: potency means the concentration at half of the fitted maximal effect. The essentials: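 Yes1 (4 nM) preincubated 20 min with compound, then 60 min room-temperature reaction with 0.1 mM ATP and 0.3 mg/mL poly(E4Y) in pH 7.5 Tris, 10 mM MgCl2. ADP measured by ADP-Glo luminescence, normalised to enzyme/no-enzyme controls.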
(qHTS replaces the single test concentration by a dilution series.)

The nature of assay [2]: qHTS for small molecule inhibitors of Yes1 kinase: Counter Assay (AID 686950).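 Further: no kinase present so only ADP-Glo detection of a fixed ADP amount is tested; luminescence from ADP-Glo reporting ADP in a fixed ATP and ADP mixture; series mostly up to about 77 µM.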 In outline:
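Luminescence read-out from ADP-Glo quantifies a fixed ADP amount (0.02 mM ADP with 0.08 mM ATP) after 60 min at room temperature; signal is normalized between DMSO wells with ATP/ADP and with 0.1 mM ATP alone.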

Values joined by “and” are separate entries in the source; they are usually repeats but may differ in a detail not shown here. Identical values can stand only once. Records with an inconclusive call do not appear. Entries that show only a call come without a potency. Active and inactive are the calls of the source. The call rests on the fitted dose curve; in most records, active means well fitted curve in the direction sought with a large enough effect; inconclusive means small, poorly fitted or top-dose-only effect, or another doubt; inactive means no such curve, though single readings can be large; an effect the other way counts as inactive or inconclusive.

Sequence of Tyrosine-protein kinase Yes (Homo sapiens) (P07947 whole entry, looked up): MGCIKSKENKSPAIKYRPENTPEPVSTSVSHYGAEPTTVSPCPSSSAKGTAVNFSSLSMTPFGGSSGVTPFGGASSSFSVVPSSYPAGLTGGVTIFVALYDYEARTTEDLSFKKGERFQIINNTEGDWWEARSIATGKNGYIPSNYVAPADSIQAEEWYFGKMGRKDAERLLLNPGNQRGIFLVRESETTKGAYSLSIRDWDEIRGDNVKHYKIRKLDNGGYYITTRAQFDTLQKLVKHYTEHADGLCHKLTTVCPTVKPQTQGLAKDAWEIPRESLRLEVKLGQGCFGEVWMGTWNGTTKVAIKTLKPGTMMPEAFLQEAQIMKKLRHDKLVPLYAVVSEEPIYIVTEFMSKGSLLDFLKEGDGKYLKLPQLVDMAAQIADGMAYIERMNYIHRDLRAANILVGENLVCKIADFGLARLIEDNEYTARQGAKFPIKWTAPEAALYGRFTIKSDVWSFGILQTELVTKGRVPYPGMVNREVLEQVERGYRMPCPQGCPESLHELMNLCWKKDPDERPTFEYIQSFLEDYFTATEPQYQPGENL

`O=C1NC(=O)C(c2ccccc2Cl)=C1Nc1cccc(O)c1`: in assay [1], the Potency was 8.23 µM (active). Besides, the call in assay [2] was inactive.

For `CS(=O)(=O)CCNCc1cc(-c2cc3c(Nc4ccc(OCc5cccc(F)c5)c(Cl)c4)ncnc3s2)cs1`, the Potency in assay [1] was 46.3 µM (active). The outcome in assay [2] was inactive.

For the compound `Cc1ccc2c(-c3ccnc(Nc4ccc5c(c4)OCCO5)n3)c(-c3ccc(C(F)(F)F)cc3)nn2n1`, the Potency in assay [1] is 0.823 µM (active). In assay [2], the compound was classed as inactive.

With `O=C(Nc1n[nH]c2nc(-c3ccc(O)cc3)c(Br)cc12)C1CC1`, in assay [1], the Potency was 1.64 µM (active). Besides, the compound was classed as inactive in assay [2].

`Cc1nn(C)c2cc(N(C)c3ccnc(Nc4cccc(S(N)(=O)=O)c4)n3)ccc12`: the Potency in assay [1] is 1.16 µM (active). Also, the compound was called inactive in assay [2].

Turning to `COc1ccc2cc(-c3c(-c4ccncc4)nc(-c4ccc(S(C)(=O)=O)cc4C)n3C)ccc2c1`, the Potency in assay [1] is 1.84 µM (active). Besides, the compound was called inactive in assay [2].

As to `COc1ccccc1Nc1ncc(-c2ccccc2)o1`, in assay [1], the Potency was 9.23 µM (active). The compound was called inactive in assay [2].

`COc1cccc(-n2ncc3c(NN=Cc4ccncc4)ncnc32)c1`: in assay [1], the Potency is 0.0923 µM (active). The compound was called inactive in assay [2].

In the case of `CCn1c(-c2nonc2N)nc2cncc(C(=O)NCCNC)c21`, the Potency in assay [1] was 1.3 µM (active). Also, the compound was classed as inactive in assay [2].

With `NC(=O)c1sc(-n2cnc3cc(C(F)(F)F)ccc32)cc1OCc1ccccc1Br`, in assay [1], the Potency entry was “inactive”. Besides, the outcome in assay [2] was inactive.

With `CNC(=O)c1ncccc1Nc1nc(Nc2cc3c(cc2OC)CCCN3C(=O)CN(C)C)nc2[nH]ccc12`, the Potency result in assay [1] was “inactive”. For the same compound, the outcome in assay [2] was inactive.

For the compound `NS(=O)(=O)c1cccc(-c2ccc3c(NC(=O)C4CC4)n[nH]c3c2)c1`, in assay [1], the Potency was 4.12 µM (active). Besides, in assay [2], the compound was called inactive.

With `Cc1ccc(NC(=O)CC2CC2)cc1-c1ccc(C(=O)NCC2CC2)cc1`, the Potency result in assay [1] was “inactive”. The call in assay [2] was inactive.

For the compound `Fc1ccc(-c2ncn(C3CCNCC3)c2-c2ccnc(Oc3ccccc3)n2)cc1`, the Potency in assay [1] is 11.6 µM (active). In assay [2], the outcome was inactive.

For `CS(=O)(=O)c1ccc(Oc2nccc(-c3c(-c4ccc(F)cc4)ncn3C3CCNCC3)n2)cc1`, the Potency entry in assay [1] is “inactive”. Moreover, the result in assay [2] was inactive.

As to `Cn1c(-c2nonc2N)nc2cnccc21`, the Potency entry in assay [1] is “inactive”. The compound was classed as inactive in assay [2].

In the case of `c1ccc(-c2nc3n(c2-c2ccc4c(c2)OCO4)CCC3)nc1`, the Potency result in assay [1] is “inactive”. In addition, the compound was classed as inactive in assay [2].

As for `N#Cc1ccc(Oc2nccc(-c3c(-c4ccc(F)cc4)ncn3C3CCNCC3)n2)cc1`, the Potency entry in assay [1] is “inactive”. Further, the compound was called inactive in assay [2].

On to `COC(=O)Nc1nc2ccc(S(=O)(=O)c3ccc(NC(=O)Nc4cc(C(F)(F)F)ccc4F)cc3)cc2[nH]1`, for which the Potency entry in assay [1] was “inactive”. Moreover, in assay [2], the result was inactive.

Regarding `NC(=O)c1ccc(Oc2nccc(-c3c(-c4ccc(F)cc4)ncn3C3CCNCC3)n2)cc1`, the Potency in assay [1] is 11.6 µM (active). Also, the outcome in assay [2] was inactive.

Regarding `NS(=O)(=O)c1ccc(-c2ccc3c(NC(=O)C4CC4)n[nH]c3c2)cc1`, the Potency in assay [1] was 1.84 µM (active). The outcome in assay [2] was inactive.

For the compound `COc1cc2ncn(-c3cc(OC(C)c4ccccc4Cl)c(C(N)=O)s3)c2cc1OC` (stereo not drawn), the Potency in assay [1] was 2.92 µM (active) and 733 nM (active). The result in assay [2] was inactive.

In the case of `CC(Oc1cc(-n2cnc3ccc(OC4CCN(C)CC4)cc32)sc1C(N)=O)c1ccccc1Cl` (stereo not drawn), the Potency in assay [1] was 5.82 µM (active). Further, the compound was called inactive in assay [2].

`NS(=O)(=O)c1ccc(Nc2ncc(-c3ccccc3)o2)cc1`: the Potency result in assay [1] is “inactive”. Also, in assay [2], the compound was called inactive.

Take `Cc1ccc2c(-c3ccnc(Nc4ccccc4)n3)c(-c3ccc(F)cc3)nn2n1`: the Potency in assay [1] was 0.116 µM (active). Further, in assay [2], the outcome was inactive.

Turning to `CC(C)c1ccc(Nc2nccc(-c3cnn4ncccc34)n2)cc1`, the Potency in assay [1] is 26 µM (active). Besides, the compound was classed as inactive in assay [2].

Turning to `N#Cc1cccc(Nc2ncc(-c3ccccc3)o2)c1`, in assay [1], the Potency was 26 µM (active). The call in assay [2] was inactive.

Regarding `N#Cc1c(NC(=O)CN2CCOCC2)sc2c1CCCC2`, the Potency entry in assay [1] is “inactive”. For the same compound, the result in assay [2] was inactive.

Take `FC(F)(F)c1ccc(-c2nn3ncccc3c2-c2ccnc(Nc3ccc4c(c3)OCCO4)n2)cc1`: the Potency in assay [1] was 2.6 µM (active). Besides, in assay [2], the compound was classed as inactive.

With `COc1cccc(-n2ncc3c(NN=Cc4cccc(F)c4)ncnc32)c1`, the Potency in assay [1] was 0.146 µM (active). The result in assay [2] was inactive.

Regarding `CN1CCC(n2cnc(-c3ccc(F)cc3)c2-c2ccnc(Nc3ccccc3)n2)CC1`, the Potency in assay [1] was 1.16 µM (active). Moreover, in assay [2], the compound was called inactive.

Regarding `CCn1c(-c2nonc2N)nc2c(C#CC(C)(C)O)ncc(OCC3CCCN3)c21` (stereo not drawn), the Potency in assay [1] was 26 µM (active). Further, the outcome in assay [2] was inactive.

For the compound `COc1ccc(CNC(=O)c2ccc(-c3cc(-c4nnc(C)o4)ccc3C)cc2)cc1`, in assay [1], the Potency entry is “inactive”. In assay [2], the call was inactive.

Regarding `O=C1Nc2ccc(-c3cccnc3)cc2C1=Cc1cc(Br)c(O)c(Br)c1`, the Potency in assay [1] was 0.412 µM (active). Further, in assay [2], the compound was called inactive.

With `Fc1ccc(-c2ncn(C3CCNCC3)c2-c2ccnc(Oc3ccc(Oc4ccccc4)cc3)n2)cc1`, the Potency result in assay [1] is “inactive”. Moreover, the compound was classed as inactive in assay [2].

For `COc1cccc(-n2cnc3c(NN=Cc4ccncc4)ncnc32)c1`, the Potency in assay [1] is 0.582 µM (active). In assay [2], the compound was classed as inactive.

For the compound `COc1cc2ncn(-c3cc(OCc4ccccc4C(F)(F)F)c(C(C)=O)s3)c2cc1OC`, in assay [1], the Potency result is “inactive”. For the same compound, in assay [2], the call was inactive.

Consider `COc1cc(C)c(N(C)C(=O)CN(C)C)cc1Nc1nc(Nc2cccc(F)c2C(N)=O)c2cc[nH]c2n1`, for which, in assay [1], the Potency entry is “inactive”. In assay [2], the result was inactive.

As to `COc1ccccc1-c1cc(C=C2C(=O)Nc3ncc(Br)cc32)cc(Br)c1O`, the Potency in assay [1] is 0.733 µM (active). Moreover, in assay [2], the result was inactive.

For `CC1=C(C(=O)Nc2ccc3[nH]ncc3c2)C(c2ccc3ccccc3c2)CC(=O)N1` (stereo not drawn), in assay [1], the Potency was 0.582 µM (active). Further, the call in assay [2] was inactive.

Turning to `CN1CCN(C(=O)c2ccc(NC(=O)Nc3ccc(N(C)c4ccnc(Nc5ccc(CS(C)(=O)=O)cc5)n4)cc3)cc2)CC1`, in assay [1], the Potency is 14.6 µM (active). The compound was classed as inactive in assay [2].

With `CCCNc1cccc(-n2ncc3c(NN=Cc4ccncc4)ncnc32)c1`, the Potency in assay [1] was 0.0328 µM (active). The call in assay [2] was inactive.

Take `O=C1NC(=O)C(c2ccc(Cl)cc2)=C1Nc1ccc(Cl)c(C(=O)O)c1`: in assay [1], the Potency entry is “inactive”. The call in assay [2] was inactive.

In the case of `CCS(=O)(=O)c1ccc(OC)c(Nc2nccc(N(C)c3ccc4c(C)[nH]nc4c3)n2)c1`, the Potency in assay [1] is 0.0519 µM (active). In assay [2], the compound was classed as inactive.

On to `CC(C)COC(=O)c1ccc2[nH]c(O)c(C=Nc3ccc(S(N)(=O)=O)cc3)c2c1`, for which the Potency in assay [1] was 9.23 µM (active). The outcome in assay [2] was inactive.

Turning to `NS(=O)(=O)c1cccc(Nc2cc(-c3ccc(F)cc3)[nH]n2)c1`, the Potency in assay [1] was 3.68 µM (active). Also, the call in assay [2] was inactive.

Consider `c1ccc(-c2[nH]ncc2-c2ccnc(-c3ccc(OCCn4ccnc4)cc3)c2)nc1`, for which the Potency in assay [1] is 4.63 µM (active). In addition, the call in assay [2] was inactive.

Take `Cc1c2ccc(N(C)c3ccnc(Nc4cccc(S(N)(=O)=O)c4)n3)cc2nn1C`: the Potency in assay [1] is 0.519 µM (active). The outcome in assay [2] was inactive.

As for `COc1ccc(Nc2ncc(-c3ccccc3)o2)cc1OC`, the Potency in assay [1] is 1.16 µM (active). Also, the compound was called inactive in assay [2].

Source of the values: PubChem BioAssay (NCATS).
